For 16 compounds, growth results are on record in PubChem BioAssay (NCI).

SMILES strings stand for the structures. This is part of a sample that, as a whole, favours compounds with a hit. Of some 83,000 tested, about 20% had one in any assay.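 48-hour exposure, single concentration, 96-well plates; percent growth endpoint where 0 means no net growth. Active: below 10.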 Unmarked numbers belong to inactive results. Calls of active or inactive are those of the source.

Test systems include T-47D breast; BT-549 breast; MDA-MB-435 melanoma; SW-620 colon; MCF7 breast; HCT-116 colon; HCC-2998 colon; KM12 colon.
Holding throughout (experiment): NCI-60 one-dose screen, 48 h (100 = growth as untreated, 0 = no growth, -100 = all killed)
Holding throughout (details): 10 µM unless noted

Regarding `Oc1ccc(Br)cc1/C=N/NC(=S)NC12CC3CC(CC(C3)C1)C2`, the growth is -4.11% (active) in the assay on T-47D breast; 64.3% in the assay with BT-549 breast; 18.6% in the assay with MDA-MB-435 melanoma; -24.8% (active) in the assay on SW-620 colon; -17.4% (active) with MCF7 breast; 8.08% (active) in the assay with HCT-116 colon. The growth with HCC-2998 colon was -8.19% (active); in the assay with KM12 colon it was -24.6% (active).
Consider `COC1(OC)N=C(N)C2(C#N)C3(C(=O)Nc4ccccc43)C12C#N` (stereo not drawn), for which the growth with T-47D breast is 95.8%; in the assay with BT-549 breast, 62.5%; with MDA-MB-435 melanoma, 91.7%; in the assay with SW-620 colon, 94.9%; in the assay on MCF7 breast it was 86.7%; with HCT-116 colon, 81.6%. Besides, the growth with HCC-2998 colon was 103%; in the assay on KM12 colon it was 101%.
Take `CCCCCCCCCC[N+](C)(C)C`: the growth in the assay with T-47D breast was 27.3%; in the assay on BT-549 breast it was 46.7%; in the assay on MDA-MB-435 melanoma, 32.6%; in the assay with SW-620 colon, 19%; in the assay with MCF7 breast, 31.1%; with HCT-116 colon, 21.8%. Also, the values for the growth in the assay with HCC-2998 colon and in the assay with KM12 colon were 22% and -51.2% (active), respectively.
In the case of `O=CN/N=C/c1ccc(Cl)c([N+](=O)[O-])c1`, the growth is 25.3% in the assay on T-47D breast; 42.6% with BT-549 breast; 18.9% in the assay with MDA-MB-435 melanoma; 17.6% with SW-620 colon; 6.05% (active) in the assay on MCF7 breast; 16.2% in the assay with HCT-116 colon. The growth in the assay with HCC-2998 colon was 27.2%; in the assay on KM12 colon it was 7.24% (active).
Consider `COc1cc(N)c2nccc(C)c2c1OC`, for which the growth with T-47D breast was 108%; in the assay on BT-549 breast, 83.3%; with MDA-MB-435 melanoma, 110%; in the assay on SW-620 colon, 94.1%; in the assay on MCF7 breast, 113%; in the assay with HCT-116 colon, 102%. Also, the results for the growth in the assay with HCC-2998 colon and in the assay on KM12 colon were 149% and 101%, respectively.
For the compound `COc1ccc(/C=C(/C(=O)N2CCCCC2)c2cc(OC)c(OC)c(OC)c2)cc1`, the growth was 45.8% in the assay with T-47D breast; 53.6% with BT-549 breast; -51.3% (active) in the assay on MDA-MB-435 melanoma; 23.2% with SW-620 colon; 18.2% in the assay on MCF7 breast; 17.6% in the assay on HCT-116 colon. Besides, the growth with HCC-2998 colon was 46.8%; in the assay with KM12 colon, 16%.
Consider `COC1NC(Cl)=C(C#N)C(C#N)(C#N)C1(C)C` (stereo not drawn), for which the growth was 112% with T-47D breast; 97% in the assay with BT-549 breast; 124% in the assay with MDA-MB-435 melanoma; 95.9% with SW-620 colon; 124% in the assay on MCF7 breast; 108% in the assay on HCT-116 colon. Further, the growth was 113% in the assay with HCC-2998 colon and 111% in the assay with KM12 colon.
With `CC(C)C(=O)c1ccc(Cl)s1`, the growth is 90.4% with T-47D breast; 104% in the assay with BT-549 breast; 106% in the assay with MDA-MB-435 melanoma; 107% with SW-620 colon; 88.9% with MCF7 breast; 97% in the assay on HCT-116 colon. In addition, the growth with HCC-2998 colon was 99.7%; with KM12 colon it was 100%.
On to `Nc1nc2c(c3cnccc13)C(c1ccc(Cl)c(Cl)c1)Cc1cnccc1-2` (stereo not drawn), for which the growth in the assay with T-47D breast was 16.9%; in the assay with BT-549 breast, -39.1% (active); in the assay with MDA-MB-435 melanoma, -53% (active); with SW-620 colon it was 3.85% (active); in the assay with MCF7 breast it was 0.513% (active); in the assay on HCT-116 colon, -37.8% (active). In addition, the results for the growth in the assay on HCC-2998 colon and in the assay on KM12 colon were -75.7% (active) and -34.8% (active), respectively.
`CC[C@@H](C)/C=C(C)/C=C/C(=O)c1c(O)c(-c2ccc(OC(=O)[C@@]34CC[C@@](C)(C(=O)O3)C4(C)C)cc2)cn(O)c1=O`: the growth in the assay with T-47D breast was 34.7%; in the assay with BT-549 breast it was -0.686% (active); in the assay on MDA-MB-435 melanoma, 22.2%; in the assay with SW-620 colon it was 37.3%; in the assay with MCF7 breast it was 15.6%; in the assay with HCT-116 colon, 17.1%. The growth was -10.3% (active) with HCC-2998 colon and 18.4% with KM12 colon.
Consider `CCOc1ccccc1/C=N\N=C(N/N=C/c1ccccc1OCC)N/N=C/c1ccccc1OCC`, for which the growth was 16.1% in the assay with T-47D breast; 31.8% with BT-549 breast; 13.4% in the assay on MDA-MB-435 melanoma; 12.1% in the assay on SW-620 colon; 3.52% (active) in the assay on MCF7 breast; 13.1% with HCT-116 colon. The growth in the assay on HCC-2998 colon was 23.9%; in the assay with KM12 colon, 10.7%.
For `CCCNC(=O)Oc1ccc(/C(=C(/C)Cc2ccc(OC)cc2)c2ccc(OCCN3CCCCC3)cc2)cc1`, the growth with T-47D breast was 45.4%; in the assay on BT-549 breast, 92.9%; in the assay on MDA-MB-435 melanoma, 92.5%; with SW-620 colon it was 90.4%; in the assay on MCF7 breast, 31.8%; with HCT-116 colon it was 73%. For the same compound, the growth was 84.6% in the assay with HCC-2998 colon and 94% with KM12 colon.
`C=C(NC(=O)[C@H](C(C)C)N(C)c1cccc2[nH]ccc12)C(=O)OC`: the growth was 95.4% with T-47D breast; 95.3% in the assay with BT-549 breast; 102% in the assay with MDA-MB-435 melanoma; 110% with SW-620 colon; 99.6% in the assay with MCF7 breast; 94.1% in the assay on HCT-116 colon. Also, the growth with HCC-2998 colon was 113%; with KM12 colon, 109%.
On to `Cc1ccc(OCCn2ccc(=O)n(CCOc3ccc(Cl)cc3C(=O)c3cc(C)cc(C)c3)c2=O)cc1`, for which the growth in the assay with T-47D breast is 39.5%; in the assay with BT-549 breast, 55.1%; in the assay with MDA-MB-435 melanoma, -3.9% (active); in the assay with SW-620 colon, 29.7%; in the assay with MCF7 breast, 22.4%; in the assay with HCT-116 colon, 34.5%. Besides, the values for the growth with HCC-2998 colon and with KM12 colon were 64.5% and 36.9%, respectively.
Turning to `CCCCCCCCC1OC1CCCCCCCC(=O)O` (stereo not drawn), the growth was 99% in the assay with T-47D breast; 128% with BT-549 breast; 107% with MDA-MB-435 melanoma; 108% in the assay with SW-620 colon; 101% with MCF7 breast; 101% in the assay with HCT-116 colon. The growth in the assay with HCC-2998 colon was 107%; in the assay with KM12 colon, 104%.
For the compound `CC(=O)Oc1cc2ccccc2cc1C(C)C`, the growth in the assay with T-47D breast is 101%; in the assay on BT-549 breast, 112%; in the assay on MDA-MB-435 melanoma, 102%; in the assay with SW-620 colon it was 99.7%; with MCF7 breast it was 98%; in the assay with HCT-116 colon, 97.1%. The growth in the assay on HCC-2998 colon was 99.2%; with KM12 colon, 118%.
